Binding signal data for 1 sequence are collected here from article PMC7862700, “An all-to-all approach to the identification of sequence-specific readers for epigenetic DNA modifications on cytosine”.

Test in all cases: DAPPL (digital affinity profiling via proximity ligation, sequencing); 10 mM Tris-HCl pH 7.5, 50 mM NaCl, 1 mM DTT, 4% glycerol, room temperature, 30 min; GST-TFs on glutathione beads, 16-mer random dsDNA library, 0.1% formaldehyde crosslink after washing; high values mean tight binding
One experiment addresses T1, FEV (Homo sapiens, UniProt Q99581 1-238).
T1 sequence: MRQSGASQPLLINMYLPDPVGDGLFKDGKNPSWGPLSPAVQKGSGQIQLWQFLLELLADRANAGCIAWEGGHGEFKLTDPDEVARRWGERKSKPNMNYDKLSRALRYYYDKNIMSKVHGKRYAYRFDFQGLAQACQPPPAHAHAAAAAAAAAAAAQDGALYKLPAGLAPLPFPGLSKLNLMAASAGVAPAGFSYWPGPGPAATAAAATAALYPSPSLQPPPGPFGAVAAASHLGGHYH
The settings on record: protein: recombinant; tags: N-terminal GST; dsDNA, one strand shown. Put shortly: (§1)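 Binding signal is each hexamer's read frequency for a factor divided by its frequency in the tag-only sample. The factors were GST-fused human transcription factors from yeast, captured on glutathione beads, DNA-barcoded and pooled with that sample. Pools were incubated with 200 nmole of a random double-stranded 16-mer DNA library in Tris/NaCl/DTT/glycerol buffer at room temperature for 30 min, then washed, crosslinked with 0.1% formaldehyde, proximity-ligated with BsaI/T4 ligase (1 h, 37 °C), PCR-amplified and sequenced on an Illumina NextSeq500.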

Another experiment addresses ETV5 (Homo sapiens, UniProt P41161 1-510). The settings on record: protein: recombinant; tags: N-terminal GST; dsDNA, one strand shown. Put shortly: as §1
For the next experiment, the target named is HSF1 (Homo sapiens, UniProt Q00613 1-529). Conditions: protein: recombinant; tags: N-terminal GST; chain copies: 3; dsDNA, one strand shown. Put shortly: as §1
Chain of HSF1 (Q00613 whole entry): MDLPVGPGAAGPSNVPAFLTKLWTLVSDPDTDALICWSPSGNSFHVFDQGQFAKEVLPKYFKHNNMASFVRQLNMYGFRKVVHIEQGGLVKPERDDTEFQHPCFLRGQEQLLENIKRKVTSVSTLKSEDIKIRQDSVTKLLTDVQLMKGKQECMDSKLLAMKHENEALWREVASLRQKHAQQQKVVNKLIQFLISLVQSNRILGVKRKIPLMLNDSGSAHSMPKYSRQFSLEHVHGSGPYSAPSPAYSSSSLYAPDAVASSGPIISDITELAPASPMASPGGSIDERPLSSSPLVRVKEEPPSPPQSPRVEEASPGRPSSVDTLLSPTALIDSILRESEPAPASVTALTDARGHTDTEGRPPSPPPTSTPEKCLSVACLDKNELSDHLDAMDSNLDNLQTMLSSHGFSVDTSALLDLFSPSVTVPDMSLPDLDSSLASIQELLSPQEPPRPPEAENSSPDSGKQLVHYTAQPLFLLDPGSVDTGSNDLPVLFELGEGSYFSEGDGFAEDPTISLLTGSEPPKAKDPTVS
A further experiment concerns the target T2, SPIC (Homo sapiens, UniProt Q8N5J4 1-248).
T2 sequence: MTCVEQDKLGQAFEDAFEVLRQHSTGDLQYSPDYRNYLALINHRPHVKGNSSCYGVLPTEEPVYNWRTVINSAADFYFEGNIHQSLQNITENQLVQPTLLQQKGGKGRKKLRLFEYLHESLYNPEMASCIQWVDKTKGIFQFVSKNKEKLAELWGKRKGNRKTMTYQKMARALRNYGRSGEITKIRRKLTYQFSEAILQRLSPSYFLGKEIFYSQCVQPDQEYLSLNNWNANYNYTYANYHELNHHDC
Conditions: protein: recombinant; tags: N-terminal GST; dsDNA, one strand shown. In a few lines:
as §1

A further experiment deals with ELF4 (Homo sapiens, UniProt Q99607 1-663). Conditions: protein: recombinant; tags: N-terminal GST; dsDNA, one strand shown. In a few lines:
as §1

The next experiment addresses T3, ELK4 (Homo sapiens, UniProt P28324-2 1-405).
T3 sequence: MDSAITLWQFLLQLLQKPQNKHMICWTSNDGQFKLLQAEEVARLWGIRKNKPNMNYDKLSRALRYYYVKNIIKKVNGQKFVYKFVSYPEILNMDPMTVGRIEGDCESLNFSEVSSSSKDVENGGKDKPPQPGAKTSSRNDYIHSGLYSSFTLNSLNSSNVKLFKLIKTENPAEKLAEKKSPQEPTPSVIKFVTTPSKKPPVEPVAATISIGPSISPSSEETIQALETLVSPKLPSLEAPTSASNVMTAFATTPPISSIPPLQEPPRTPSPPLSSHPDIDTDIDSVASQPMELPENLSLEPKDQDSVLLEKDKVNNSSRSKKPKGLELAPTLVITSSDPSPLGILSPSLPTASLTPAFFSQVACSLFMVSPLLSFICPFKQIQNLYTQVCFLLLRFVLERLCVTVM
The settings on record: protein: recombinant; tags: N-terminal GST; dsDNA, one strand shown. Put shortly: as §1

For the next experiment, the target named is T4, ETV2 (Homo sapiens, UniProt O00321 1-342).
T4 sequence: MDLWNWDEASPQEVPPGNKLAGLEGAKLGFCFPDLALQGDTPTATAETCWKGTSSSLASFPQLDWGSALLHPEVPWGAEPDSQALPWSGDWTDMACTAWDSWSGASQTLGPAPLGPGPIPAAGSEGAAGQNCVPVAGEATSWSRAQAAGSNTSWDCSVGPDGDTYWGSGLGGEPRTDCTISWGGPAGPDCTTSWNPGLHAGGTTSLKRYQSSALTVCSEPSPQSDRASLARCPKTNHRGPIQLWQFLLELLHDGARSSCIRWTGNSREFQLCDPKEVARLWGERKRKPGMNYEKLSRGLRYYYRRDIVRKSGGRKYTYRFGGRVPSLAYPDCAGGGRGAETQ
The settings on record: protein: recombinant; tags: N-terminal GST; dsDNA, one strand shown. Put shortly: as §1

The next experiment concerns the target T5, ELF3 (Homo sapiens, UniProt P78545 1-371).
T5 sequence: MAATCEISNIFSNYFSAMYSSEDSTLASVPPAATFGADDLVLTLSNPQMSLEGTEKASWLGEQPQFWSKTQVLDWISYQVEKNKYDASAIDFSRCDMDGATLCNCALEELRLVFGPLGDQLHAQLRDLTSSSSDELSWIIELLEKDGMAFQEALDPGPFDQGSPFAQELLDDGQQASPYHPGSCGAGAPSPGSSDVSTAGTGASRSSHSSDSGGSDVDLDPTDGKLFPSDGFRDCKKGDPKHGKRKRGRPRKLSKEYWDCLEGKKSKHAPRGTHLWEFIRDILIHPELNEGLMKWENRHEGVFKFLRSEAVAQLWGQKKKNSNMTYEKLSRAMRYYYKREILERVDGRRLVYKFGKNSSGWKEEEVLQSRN
Conditions: protein: recombinant; tags: N-terminal GST; dsDNA, one strand shown. In a few lines:
as §1

For another experiment, the target named is CRX (Homo sapiens, UniProt O43186 1-299). Conditions: protein: recombinant; tags: N-terminal GST; dsDNA, one strand shown. In a few lines: as §1
Chain of CRX (O43186 whole entry): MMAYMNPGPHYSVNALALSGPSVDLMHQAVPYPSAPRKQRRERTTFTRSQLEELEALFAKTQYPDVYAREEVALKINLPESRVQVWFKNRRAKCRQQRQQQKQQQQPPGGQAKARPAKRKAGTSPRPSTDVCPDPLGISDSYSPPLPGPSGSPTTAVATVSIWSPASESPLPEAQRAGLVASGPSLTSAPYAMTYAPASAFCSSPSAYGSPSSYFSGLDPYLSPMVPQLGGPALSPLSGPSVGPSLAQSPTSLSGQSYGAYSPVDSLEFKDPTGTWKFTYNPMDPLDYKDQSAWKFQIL
Another experiment deals with ETV1 (Homo sapiens, UniProt P50549 1-477). The settings on record: protein: recombinant; tags: N-terminal GST; dsDNA, one strand shown. Put shortly: as §1
Chain of ETV1 (P50549 whole entry): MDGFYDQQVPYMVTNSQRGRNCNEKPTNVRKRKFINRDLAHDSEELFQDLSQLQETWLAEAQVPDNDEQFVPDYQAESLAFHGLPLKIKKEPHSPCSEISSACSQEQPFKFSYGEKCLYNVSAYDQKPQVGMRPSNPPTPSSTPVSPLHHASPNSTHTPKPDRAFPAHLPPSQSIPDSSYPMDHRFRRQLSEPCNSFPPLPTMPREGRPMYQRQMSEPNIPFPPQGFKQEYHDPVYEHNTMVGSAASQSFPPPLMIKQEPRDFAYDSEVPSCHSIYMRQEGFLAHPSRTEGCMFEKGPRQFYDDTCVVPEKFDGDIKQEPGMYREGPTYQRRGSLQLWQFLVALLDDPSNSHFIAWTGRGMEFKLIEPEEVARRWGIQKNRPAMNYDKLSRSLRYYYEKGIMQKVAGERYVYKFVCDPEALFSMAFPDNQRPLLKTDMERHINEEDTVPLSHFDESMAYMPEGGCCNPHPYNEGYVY
Another experiment addresses T6, ERF (Homo sapiens, UniProt P50548 1-548).
T6 sequence: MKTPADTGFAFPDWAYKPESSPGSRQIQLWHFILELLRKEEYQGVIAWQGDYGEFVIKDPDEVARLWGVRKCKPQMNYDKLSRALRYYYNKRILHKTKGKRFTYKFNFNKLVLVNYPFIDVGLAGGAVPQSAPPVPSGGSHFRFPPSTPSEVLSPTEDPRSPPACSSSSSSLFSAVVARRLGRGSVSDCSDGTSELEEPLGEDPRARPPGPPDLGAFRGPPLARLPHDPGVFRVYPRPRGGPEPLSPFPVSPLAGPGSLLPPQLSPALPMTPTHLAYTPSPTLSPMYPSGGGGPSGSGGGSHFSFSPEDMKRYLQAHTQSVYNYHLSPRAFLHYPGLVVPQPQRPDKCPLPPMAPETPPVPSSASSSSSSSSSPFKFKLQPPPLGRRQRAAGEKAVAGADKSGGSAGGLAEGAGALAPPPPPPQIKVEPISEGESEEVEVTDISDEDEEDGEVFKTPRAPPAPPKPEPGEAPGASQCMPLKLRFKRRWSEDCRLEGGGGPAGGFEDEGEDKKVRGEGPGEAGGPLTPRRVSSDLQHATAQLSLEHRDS
Conditions: protein: recombinant; tags: N-terminal GST; dsDNA, one strand shown. In a few lines:
as §1

The target of a further experiment is T7, ETV3L (Homo sapiens, UniProt Q6ZN32 1-361).
T7 sequence: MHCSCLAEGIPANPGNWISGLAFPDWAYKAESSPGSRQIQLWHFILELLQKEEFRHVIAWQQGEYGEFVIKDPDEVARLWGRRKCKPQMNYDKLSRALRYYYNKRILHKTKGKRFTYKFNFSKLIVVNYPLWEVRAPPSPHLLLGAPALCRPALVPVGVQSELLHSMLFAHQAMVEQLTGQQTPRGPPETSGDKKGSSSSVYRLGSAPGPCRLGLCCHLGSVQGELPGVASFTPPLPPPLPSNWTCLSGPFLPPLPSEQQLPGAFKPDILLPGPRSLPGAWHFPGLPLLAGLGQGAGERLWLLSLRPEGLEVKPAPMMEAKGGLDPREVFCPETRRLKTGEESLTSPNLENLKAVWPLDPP
The settings on record: protein: recombinant; tags: N-terminal GST; dsDNA, one strand shown. In a few lines:
as §1

For another experiment, the target named is T8, ETS2 (Homo sapiens, UniProt P15036 1-469).
T8 sequence: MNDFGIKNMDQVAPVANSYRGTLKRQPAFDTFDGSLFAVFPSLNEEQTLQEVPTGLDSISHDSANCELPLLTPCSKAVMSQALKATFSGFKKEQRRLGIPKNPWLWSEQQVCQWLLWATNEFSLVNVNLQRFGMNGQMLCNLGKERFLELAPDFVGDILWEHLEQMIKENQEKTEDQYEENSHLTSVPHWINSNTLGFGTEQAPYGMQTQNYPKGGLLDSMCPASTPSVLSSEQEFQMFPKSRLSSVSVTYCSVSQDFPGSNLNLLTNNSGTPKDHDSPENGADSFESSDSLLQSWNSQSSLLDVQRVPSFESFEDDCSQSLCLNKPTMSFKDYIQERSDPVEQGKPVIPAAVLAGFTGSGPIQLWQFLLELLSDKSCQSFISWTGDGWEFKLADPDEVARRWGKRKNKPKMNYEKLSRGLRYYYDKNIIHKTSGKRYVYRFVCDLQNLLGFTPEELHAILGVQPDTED
Conditions: protein: recombinant; tags: N-terminal GST; dsDNA, one strand shown. Put shortly:
as §1

In another experiment the target is T9, SPDEF (Homo sapiens, UniProt O95238 1-335).
T9 sequence: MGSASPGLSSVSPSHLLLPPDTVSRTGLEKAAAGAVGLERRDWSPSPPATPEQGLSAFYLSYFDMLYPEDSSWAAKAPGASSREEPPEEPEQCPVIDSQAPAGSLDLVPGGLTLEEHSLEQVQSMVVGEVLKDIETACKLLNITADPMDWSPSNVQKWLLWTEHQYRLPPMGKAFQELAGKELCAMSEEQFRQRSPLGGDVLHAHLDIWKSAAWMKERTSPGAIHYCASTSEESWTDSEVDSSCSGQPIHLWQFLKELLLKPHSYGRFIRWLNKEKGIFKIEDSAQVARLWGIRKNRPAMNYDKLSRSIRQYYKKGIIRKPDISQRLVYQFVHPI
The settings on record: protein: recombinant; tags: N-terminal GST; dsDNA, one strand shown. In a few lines: as §1

The target in the next experiment is T10, ETV7 (Homo sapiens, UniProt Q9Y603 1-341).
T10 sequence: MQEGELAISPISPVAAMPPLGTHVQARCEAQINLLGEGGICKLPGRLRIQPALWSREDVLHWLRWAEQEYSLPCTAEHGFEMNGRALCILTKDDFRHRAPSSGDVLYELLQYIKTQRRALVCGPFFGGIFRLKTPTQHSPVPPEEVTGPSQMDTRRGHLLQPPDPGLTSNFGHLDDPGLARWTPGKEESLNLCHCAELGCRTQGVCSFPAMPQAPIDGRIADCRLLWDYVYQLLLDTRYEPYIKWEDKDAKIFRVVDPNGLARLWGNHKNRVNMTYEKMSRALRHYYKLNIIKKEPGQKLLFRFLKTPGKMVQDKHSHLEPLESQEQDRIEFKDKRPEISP
Conditions: protein: recombinant; tags: N-terminal GST; dsDNA, one strand shown. Put shortly:
as §1

A further experiment deals with T11, ELF5 (Homo sapiens, UniProt Q9UKW6-2 1-255).
T11 sequence: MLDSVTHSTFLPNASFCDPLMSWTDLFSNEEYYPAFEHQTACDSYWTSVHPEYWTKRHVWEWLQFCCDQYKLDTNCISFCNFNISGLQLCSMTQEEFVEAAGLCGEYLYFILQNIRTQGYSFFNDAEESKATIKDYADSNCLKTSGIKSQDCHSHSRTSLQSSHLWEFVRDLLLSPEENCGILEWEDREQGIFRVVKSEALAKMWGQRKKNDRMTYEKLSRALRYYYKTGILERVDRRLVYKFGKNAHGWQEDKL
The settings on record: protein: recombinant; tags: N-terminal GST; dsDNA, one strand shown. Put shortly:
as §1

Another experiment concerns the target T12, ETV3 (Homo sapiens, UniProt P41162-2 1-143).
T12 sequence: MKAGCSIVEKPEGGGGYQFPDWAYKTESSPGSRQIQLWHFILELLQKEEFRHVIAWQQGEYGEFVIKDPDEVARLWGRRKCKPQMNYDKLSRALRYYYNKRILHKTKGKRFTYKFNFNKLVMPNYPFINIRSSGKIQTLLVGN
Conditions: protein: recombinant; tags: N-terminal GST; dsDNA, one strand shown. Put shortly: as §1

A further experiment concerns the target ETV6 (Homo sapiens, UniProt P41212 1-452). Conditions: protein: recombinant; tags: N-terminal GST; dsDNA, one strand shown. In a few lines: as §1

Chain of ELF4 (Q99607 whole entry): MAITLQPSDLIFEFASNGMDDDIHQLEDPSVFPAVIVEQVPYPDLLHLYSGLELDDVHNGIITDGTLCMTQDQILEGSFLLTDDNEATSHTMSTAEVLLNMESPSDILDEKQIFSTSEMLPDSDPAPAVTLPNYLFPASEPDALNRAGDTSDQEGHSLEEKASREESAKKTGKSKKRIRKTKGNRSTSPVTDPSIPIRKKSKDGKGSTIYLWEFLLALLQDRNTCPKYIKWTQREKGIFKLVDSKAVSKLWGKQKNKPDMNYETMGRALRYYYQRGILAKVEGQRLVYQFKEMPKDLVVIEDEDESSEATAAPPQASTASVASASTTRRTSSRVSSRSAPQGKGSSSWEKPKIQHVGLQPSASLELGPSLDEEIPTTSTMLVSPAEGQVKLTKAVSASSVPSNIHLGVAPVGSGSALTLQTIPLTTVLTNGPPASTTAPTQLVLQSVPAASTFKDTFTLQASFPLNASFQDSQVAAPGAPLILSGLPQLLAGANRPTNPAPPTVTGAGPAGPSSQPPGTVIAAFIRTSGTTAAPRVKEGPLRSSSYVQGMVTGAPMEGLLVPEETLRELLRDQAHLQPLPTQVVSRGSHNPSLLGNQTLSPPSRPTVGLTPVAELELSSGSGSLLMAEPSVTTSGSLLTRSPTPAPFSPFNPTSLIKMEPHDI
Chain of ETV6 (P41212 whole entry): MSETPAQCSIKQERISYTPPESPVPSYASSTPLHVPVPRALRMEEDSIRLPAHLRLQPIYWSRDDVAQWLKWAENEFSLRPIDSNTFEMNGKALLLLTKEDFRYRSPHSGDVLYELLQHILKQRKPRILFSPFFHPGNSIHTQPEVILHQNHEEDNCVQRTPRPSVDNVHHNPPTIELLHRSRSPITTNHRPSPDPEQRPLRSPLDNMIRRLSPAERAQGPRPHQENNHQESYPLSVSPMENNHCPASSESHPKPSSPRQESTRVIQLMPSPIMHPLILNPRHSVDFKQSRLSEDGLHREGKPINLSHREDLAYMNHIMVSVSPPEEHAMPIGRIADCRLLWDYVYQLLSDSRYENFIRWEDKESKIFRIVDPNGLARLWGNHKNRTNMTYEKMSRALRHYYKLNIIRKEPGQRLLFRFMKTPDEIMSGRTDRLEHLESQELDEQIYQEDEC
Chain of ETV5 (P41161 whole entry): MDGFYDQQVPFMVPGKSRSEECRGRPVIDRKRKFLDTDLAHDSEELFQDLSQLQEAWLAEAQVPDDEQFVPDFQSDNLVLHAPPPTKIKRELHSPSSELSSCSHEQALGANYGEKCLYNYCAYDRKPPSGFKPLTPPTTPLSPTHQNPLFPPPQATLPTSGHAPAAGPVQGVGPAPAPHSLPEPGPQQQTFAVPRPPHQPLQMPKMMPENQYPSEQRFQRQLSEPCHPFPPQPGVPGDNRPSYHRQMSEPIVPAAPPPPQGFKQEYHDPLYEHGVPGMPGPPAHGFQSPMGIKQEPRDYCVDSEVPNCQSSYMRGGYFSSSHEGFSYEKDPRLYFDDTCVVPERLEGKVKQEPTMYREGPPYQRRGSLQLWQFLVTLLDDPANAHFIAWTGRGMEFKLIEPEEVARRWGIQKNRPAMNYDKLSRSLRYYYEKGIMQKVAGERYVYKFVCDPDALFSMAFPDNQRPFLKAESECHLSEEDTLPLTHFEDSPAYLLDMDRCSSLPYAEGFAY

As for TTGATA, the binding signal is 1.13 fold enrichment (6-mer frequency, TF over GST control) with FEV; 1.15 fold enrichment (6-mer frequency, TF over GST control) in the experiment with ETV5; 1.19 fold enrichment (6-mer frequency, TF over GST control) with HSF1; 1.36 fold enrichment (6-mer frequency, TF over GST control) in the experiment with SPIC; 1.29 fold enrichment (6-mer frequency, TF over GST control) in the experiment with ELF4; 1.42 fold enrichment (6-mer frequency, TF over GST control) with ELK4. Also, the binding signal with ETV2 is 1.23 fold enrichment (6-mer frequency, TF over GST control); with ELF3 it was 1.03 fold enrichment (6-mer frequency, TF over GST control); with CRX it was 1.53 fold enrichment (6-mer frequency, TF over GST control); with ETV1, 1.25 fold enrichment (6-mer frequency, TF over GST control); with ERF, 1.24 fold enrichment (6-mer frequency, TF over GST control); with ETV3L, 1.27 fold enrichment (6-mer frequency, TF over GST control). The binding signal is 1.15 fold enrichment (6-mer frequency, TF over GST control) with ETS2; 1.13 fold enrichment (6-mer frequency, TF over GST control) in the experiment with SPDEF; 1.23 fold enrichment (6-mer frequency, TF over GST control) with ETV7; 1.21 fold enrichment (6-mer frequency, TF over GST control) with ELF5; 1.25 fold enrichment (6-mer frequency, TF over GST control) in the experiment with ETV3; 1.14 fold enrichment (6-mer frequency, TF over GST control) with ETV6.
